The record followed here is ChEMBL document CHEMBL3988442, “University of Dundee, Small-Polar-MMV Screening Library” (2021).

For some of these results: Potency and affinity values are given separately.

Common to all, as to set-up: scale not given: direction of the effect not stated beside the values
For test [1], the target named is Protein translocase subunit SecA (Escherichia coli (strain K12)) (UniProt P10408). The experiment in a line: Assay to Identify E. coli SecA ATPase Inhibitors. The test is classed as functional. Particulars: 30 µM.
Protein translocase subunit SecA (Escherichia coli (strain K12)), sequence (P10408 whole entry): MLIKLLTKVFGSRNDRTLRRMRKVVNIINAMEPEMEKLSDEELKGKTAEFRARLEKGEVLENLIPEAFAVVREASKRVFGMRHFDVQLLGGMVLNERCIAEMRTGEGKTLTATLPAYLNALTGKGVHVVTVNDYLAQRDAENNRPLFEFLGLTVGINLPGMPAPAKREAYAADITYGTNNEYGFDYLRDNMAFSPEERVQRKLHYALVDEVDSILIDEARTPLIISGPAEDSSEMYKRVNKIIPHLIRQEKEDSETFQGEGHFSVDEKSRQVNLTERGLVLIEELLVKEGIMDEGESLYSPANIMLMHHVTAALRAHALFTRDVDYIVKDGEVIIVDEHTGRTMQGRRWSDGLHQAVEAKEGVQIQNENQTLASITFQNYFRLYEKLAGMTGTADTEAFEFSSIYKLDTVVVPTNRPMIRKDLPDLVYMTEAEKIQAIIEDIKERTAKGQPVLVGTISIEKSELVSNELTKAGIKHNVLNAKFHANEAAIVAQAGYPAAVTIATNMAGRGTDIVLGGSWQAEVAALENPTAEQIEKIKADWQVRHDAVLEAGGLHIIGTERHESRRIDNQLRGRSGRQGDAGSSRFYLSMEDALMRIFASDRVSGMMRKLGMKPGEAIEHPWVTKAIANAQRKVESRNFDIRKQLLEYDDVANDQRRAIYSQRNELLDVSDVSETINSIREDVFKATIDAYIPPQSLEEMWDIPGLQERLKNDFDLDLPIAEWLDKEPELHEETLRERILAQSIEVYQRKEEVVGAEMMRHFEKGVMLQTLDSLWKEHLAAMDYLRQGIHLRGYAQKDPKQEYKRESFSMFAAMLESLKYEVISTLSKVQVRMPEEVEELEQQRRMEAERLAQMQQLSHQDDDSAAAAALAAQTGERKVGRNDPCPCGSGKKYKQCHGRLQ
Test [2] addresses T1, Ubiquitin-activating enzyme e1, putative (Leishmania donovani (strain BPK282A1)) (UniProt E9BSI1).
T1 sequence (whole entry): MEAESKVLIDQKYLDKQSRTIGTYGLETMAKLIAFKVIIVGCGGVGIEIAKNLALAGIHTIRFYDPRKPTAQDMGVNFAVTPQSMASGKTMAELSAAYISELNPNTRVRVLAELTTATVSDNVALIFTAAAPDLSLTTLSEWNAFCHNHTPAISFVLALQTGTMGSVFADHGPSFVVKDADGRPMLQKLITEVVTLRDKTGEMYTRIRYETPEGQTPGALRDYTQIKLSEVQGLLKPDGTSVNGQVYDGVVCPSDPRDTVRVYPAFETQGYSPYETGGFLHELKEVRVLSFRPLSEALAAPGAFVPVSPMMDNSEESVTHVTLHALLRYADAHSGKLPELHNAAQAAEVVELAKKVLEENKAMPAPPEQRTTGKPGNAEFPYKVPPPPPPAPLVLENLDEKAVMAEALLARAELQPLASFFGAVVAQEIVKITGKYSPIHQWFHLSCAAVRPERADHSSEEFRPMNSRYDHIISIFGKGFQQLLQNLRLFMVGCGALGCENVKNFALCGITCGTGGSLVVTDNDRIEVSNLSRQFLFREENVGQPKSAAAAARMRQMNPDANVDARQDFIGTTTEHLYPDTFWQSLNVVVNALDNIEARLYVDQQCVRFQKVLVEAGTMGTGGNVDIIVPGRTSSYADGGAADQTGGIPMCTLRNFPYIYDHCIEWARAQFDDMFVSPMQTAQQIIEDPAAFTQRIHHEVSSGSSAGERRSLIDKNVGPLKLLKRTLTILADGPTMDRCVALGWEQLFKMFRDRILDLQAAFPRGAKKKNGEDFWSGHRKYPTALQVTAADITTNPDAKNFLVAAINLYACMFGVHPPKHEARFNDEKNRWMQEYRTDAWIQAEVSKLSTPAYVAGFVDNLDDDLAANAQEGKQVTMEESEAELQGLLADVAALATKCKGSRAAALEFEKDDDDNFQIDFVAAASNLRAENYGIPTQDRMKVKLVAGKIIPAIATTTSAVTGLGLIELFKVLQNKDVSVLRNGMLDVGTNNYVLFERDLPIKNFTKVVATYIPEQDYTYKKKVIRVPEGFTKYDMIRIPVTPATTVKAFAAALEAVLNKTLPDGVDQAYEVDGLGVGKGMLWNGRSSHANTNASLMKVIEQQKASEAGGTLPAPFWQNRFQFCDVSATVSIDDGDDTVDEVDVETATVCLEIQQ
The experiment in a line: Leishmania donovani Ubiquitin Activating Enzyme (LdE1). The test is classed as functional. Particulars: 30 µM.

Test [3] addresses AMP-activated protein kinase, AMPK (Homo sapiens) (UniProt P54646+O43741+P54619+Q9UGJ0+Q9Y478+Q13131+Q9UGI9). Description: AMP-dependent Kinase enzyme assay. An in vitro enzyme assay that detects ADP turnover that is directly proportional to AMPK activity. This uses naive AMPK that is activated during the assay with MK-8722. In kind it is functional. Particulars: 30 µM.
Test [4] has as its target Sialic acid-binding Ig-like lectin 9 (Homo sapiens) (UniProt Q9Y336). Description: Hs-Siglec9 ALPHAscreen SOP 20170721. Particulars: 10 µM. On the technique in general: Alpha assays give light when donor and acceptor beads are brought close together.
Test [5] deals with Trypanosoma cruzi. The experiment in a line: Trypanosoma cruzi phosphomannomutase and mannose-1-phosphate guanylyltransferase assay. The test is classed as functional. Particulars: 10 µM.
Test [6] addresses T2, Arginase-2, mitochondrial (Homo sapiens) (UniProt P78540).
T2 sequence (whole entry): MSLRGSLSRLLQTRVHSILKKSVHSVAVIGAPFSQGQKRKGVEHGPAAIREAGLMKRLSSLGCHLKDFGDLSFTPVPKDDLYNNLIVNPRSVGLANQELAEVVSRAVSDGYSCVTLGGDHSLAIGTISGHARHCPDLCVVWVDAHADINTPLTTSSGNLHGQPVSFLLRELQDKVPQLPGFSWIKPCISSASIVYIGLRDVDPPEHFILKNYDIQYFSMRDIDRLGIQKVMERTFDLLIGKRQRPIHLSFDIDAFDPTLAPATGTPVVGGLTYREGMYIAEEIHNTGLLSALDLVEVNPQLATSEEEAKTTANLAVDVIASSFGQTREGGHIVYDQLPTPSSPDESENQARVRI
The experiment in a line: in vitro enzyme assay to detect the production of urea directly proportional to the activity of Arginase II. Also: in the data most compounds retested in dose-response had high values. In kind it is functional. Particulars: 33.3 µM.

Test [7] concerns the target T3, Proteasome subunit beta (Trypanosoma cruzi) (UniProt O96673).
T3 sequence (whole entry): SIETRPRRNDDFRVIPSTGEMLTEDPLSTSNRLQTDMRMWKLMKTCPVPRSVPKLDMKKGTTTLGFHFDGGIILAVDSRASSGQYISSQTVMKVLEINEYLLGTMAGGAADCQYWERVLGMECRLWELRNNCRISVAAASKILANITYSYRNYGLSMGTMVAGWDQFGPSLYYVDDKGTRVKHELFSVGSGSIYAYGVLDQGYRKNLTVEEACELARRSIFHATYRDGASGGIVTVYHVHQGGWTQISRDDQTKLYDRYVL
Description: Trypanosoma cruzi proteasome chymotrypsin-like activity (TcProtChymo) assay. Also: in the data most compounds retested in dose-response had high values. In kind it is functional. Particulars: 9.37 µM.

Test [8] is filed under the species Homo sapiens. Description: To identify inhibition of the IFN signalling (Jak-Stat) pathway via expression of an eGFP reporter gene under the control of an IFN-stimulated response element (ISRE) containing MxA promoter. In kind it is functional. Particulars: 30 µM. For orientation: In a reporter assay the amount or activity of a reporter protein is the signal.
Test [9] concerns the target T4, Tyrosyl-tRNA synthetase, putative (Trypanosoma cruzi (strain CL Brener)) (UniProt Q4DSP6).
T4 sequence (whole entry): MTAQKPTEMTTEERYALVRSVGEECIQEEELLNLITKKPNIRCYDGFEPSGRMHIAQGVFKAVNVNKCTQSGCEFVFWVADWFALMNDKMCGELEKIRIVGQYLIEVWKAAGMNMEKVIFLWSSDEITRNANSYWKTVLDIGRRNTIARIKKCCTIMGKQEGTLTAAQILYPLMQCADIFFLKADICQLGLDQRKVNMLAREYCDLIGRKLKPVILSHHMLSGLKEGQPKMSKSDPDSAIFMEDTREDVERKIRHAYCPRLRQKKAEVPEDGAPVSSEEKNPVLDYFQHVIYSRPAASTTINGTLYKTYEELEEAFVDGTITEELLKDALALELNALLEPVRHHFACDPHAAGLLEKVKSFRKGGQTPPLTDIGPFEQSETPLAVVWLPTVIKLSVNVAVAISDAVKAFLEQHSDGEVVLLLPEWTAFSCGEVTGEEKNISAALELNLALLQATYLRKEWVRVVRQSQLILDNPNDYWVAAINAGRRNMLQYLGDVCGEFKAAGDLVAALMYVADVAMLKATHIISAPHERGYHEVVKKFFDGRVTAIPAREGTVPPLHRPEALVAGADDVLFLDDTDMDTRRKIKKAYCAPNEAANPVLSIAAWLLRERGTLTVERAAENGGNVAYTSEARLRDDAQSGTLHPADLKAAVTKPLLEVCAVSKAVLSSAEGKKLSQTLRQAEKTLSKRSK
The experiment in a line: Trypanosoma cruzi tyrosyl tRNA synthetase (TcYRS) _High Tyrosine SOP. Also: in the data most compounds retested in dose-response had high values. In kind it is functional. Particulars: 30 µM.

The target of test [10] is T4, Tyrosyl-tRNA synthetase, putative (Trypanosoma cruzi (strain CL Brener)). Description: Trypanosoma cruzi tyrosyl tRNA synthetase (TcYRS) SOP. The test is classed as functional. Particulars: 30 µM.
Test [11] addresses Chromo domain-containing protein 1 (Saccharomyces cerevisiae (strain ATCC 204508 / S288c) (Baker's yeast)) (UniProt P32657). Description: ScCHD-1 Enzyme Inhibition Assay. Also: in the data most compounds retested in dose-response had high values. The test is classed as functional. Particulars: 30 µM.

Chromo domain-containing protein 1 (Saccharomyces cerevisiae (strain ATCC 204508 / S288c) (Baker's yeast)), sequence (P32657 whole entry, the tested form may be a part): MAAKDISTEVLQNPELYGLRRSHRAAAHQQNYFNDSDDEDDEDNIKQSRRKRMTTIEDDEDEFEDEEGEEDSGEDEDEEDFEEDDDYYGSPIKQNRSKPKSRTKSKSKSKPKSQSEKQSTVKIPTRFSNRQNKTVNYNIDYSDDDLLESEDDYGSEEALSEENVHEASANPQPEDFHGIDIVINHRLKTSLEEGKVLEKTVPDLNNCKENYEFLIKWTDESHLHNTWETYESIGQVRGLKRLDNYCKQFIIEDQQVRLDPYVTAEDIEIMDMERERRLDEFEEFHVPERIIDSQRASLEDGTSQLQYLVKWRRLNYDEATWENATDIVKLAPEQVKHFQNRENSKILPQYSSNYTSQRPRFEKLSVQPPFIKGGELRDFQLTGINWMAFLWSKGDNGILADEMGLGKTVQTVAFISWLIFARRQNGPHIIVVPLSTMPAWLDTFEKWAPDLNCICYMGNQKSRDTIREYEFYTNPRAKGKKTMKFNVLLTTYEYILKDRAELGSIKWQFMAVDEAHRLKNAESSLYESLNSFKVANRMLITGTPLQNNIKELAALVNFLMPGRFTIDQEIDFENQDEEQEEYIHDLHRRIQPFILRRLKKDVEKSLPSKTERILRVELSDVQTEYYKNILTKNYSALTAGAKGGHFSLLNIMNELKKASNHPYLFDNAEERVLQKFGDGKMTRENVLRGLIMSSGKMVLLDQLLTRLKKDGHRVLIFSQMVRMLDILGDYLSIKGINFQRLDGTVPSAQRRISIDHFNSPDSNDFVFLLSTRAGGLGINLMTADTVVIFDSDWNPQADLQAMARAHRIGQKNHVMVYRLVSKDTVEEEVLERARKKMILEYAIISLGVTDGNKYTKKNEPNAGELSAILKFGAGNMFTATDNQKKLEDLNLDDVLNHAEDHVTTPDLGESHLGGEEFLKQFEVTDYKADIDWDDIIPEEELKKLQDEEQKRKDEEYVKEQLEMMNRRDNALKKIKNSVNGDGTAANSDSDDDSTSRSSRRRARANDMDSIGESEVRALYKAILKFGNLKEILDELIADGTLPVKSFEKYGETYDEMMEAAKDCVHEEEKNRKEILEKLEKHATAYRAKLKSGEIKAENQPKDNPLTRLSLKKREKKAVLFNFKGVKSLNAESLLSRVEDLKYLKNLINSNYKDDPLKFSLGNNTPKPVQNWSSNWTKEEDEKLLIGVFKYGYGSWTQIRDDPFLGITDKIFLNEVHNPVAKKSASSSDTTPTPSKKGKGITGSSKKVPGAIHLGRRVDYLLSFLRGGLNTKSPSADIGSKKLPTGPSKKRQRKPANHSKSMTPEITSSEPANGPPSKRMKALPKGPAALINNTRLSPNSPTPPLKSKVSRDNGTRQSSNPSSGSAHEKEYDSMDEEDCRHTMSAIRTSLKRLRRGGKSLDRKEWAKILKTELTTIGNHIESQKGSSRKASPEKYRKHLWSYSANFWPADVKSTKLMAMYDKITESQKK
Sialic acid-binding Ig-like lectin 9 (Homo sapiens), sequence (Q9Y336 whole entry): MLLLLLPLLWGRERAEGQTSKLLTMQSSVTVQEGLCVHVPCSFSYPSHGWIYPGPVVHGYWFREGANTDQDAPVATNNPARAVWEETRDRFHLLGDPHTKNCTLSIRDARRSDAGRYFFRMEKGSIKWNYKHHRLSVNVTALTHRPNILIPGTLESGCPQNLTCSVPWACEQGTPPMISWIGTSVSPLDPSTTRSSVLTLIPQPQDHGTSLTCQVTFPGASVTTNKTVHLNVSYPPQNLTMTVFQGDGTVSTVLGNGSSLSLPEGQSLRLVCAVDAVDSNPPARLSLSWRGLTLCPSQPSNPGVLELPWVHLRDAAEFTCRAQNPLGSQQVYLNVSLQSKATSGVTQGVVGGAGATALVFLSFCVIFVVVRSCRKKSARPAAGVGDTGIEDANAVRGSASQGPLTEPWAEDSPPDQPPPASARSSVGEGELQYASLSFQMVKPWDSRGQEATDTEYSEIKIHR

As for `COc1ccccc1[C@@H]1CN(C(=O)c2csc(C)n2)C[C@H]1C(=O)O`, the Percent Effect is -2.85% in [1]; 1.39% in test [2]; -3.07% in [3]; -2.56% in test [4]; -0.0972% in [5]; 5.3% in test [6]. The Percent Effect was 16.7% in [7]; -4.31% in test [8]; 12.6% in test [9]; 17.9% in test [10]; -3.19% in test [11].

`CNC(=O)C1CCN(C(=O)c2cccn2Cc2cccs2)CC1`: the Percent Effect in test [1] is -4.47%; in test [2], -2.6%; in [3], 1.37%; in test [4] it was -5.3%; in test [5] it was -5.99%; in test [6] it was 2.85%. Besides, the Percent Effect in test [7] was 6.25%; in test [8], 40.1%; in test [9], 6.8%; in test [10], 9.76%; in test [11] it was -7.72%.

Take `O=C(CC1CCCC1)NCCn1ccc(-c2ccccn2)n1`: the Percent Effect is -2.17% in [1]; 2.6% in [2]; 9.65% in test [3]; 12% in test [4]; -3.85% in test [5]; 0.645% in test [6]. The Percent Effect in [7] was -2.09%; in [8], -8.59%; in [9], 2.12%; in test [10], 6.41%; in test [11] it was -2.03%.

For the compound `Cc1ccc(-c2nnc(SCC(=O)O)n2-c2ccc(C)cc2)cc1`, the Percent Effect in test [1] is -2.58%; in test [2] it was 13.3%; in test [3] it was 1.28%; in [4], 2.44%; in test [5], 3.74%; in test [6], 1.17%. The Percent Effect in [7] was 13.8%; in test [8], 28.5%; in test [9] it was 6.38%; in [10], -98.7%; in test [11] it was -3.8%.

Consider `CCN1CC2(CC1=O)CN(Cc1cccs1)CCN(C(=O)C(C)C)C2` (stereo unspecified), for which the Percent Effect is -5.19% in test [1]; -5.41% in test [2]; 2.9% in test [3]; -2.56% in test [4]; -2.73% in test [5]; -3.33% in [6]. Also, the Percent Effect in [7] is 7.35%; in [8] it was -3.43%; in [9], 4.95%; in [10] it was 11%; in test [11], 4.59%.

Turning to `Cc1nc2ccccn2c1CN(Cc1cccnc1)CC1CCCO1` (stereo unspecified), the Percent Effect in [1] was -1.83%; in [2] it was -2.74%; in test [3] it was 2.15%; in test [4], 0.744%; in test [5] it was -6.27%; in [6], 0.455%. In addition, the Percent Effect in [7] was 7.63%; in test [8], 13.7%; in test [9], -2.15%; in test [10], -2.5%; in [11] it was -1.23%.

As to `CC(C)CNC(=O)Nc1ccc(CN2CCOC2=O)cc1`, the Percent Effect was -6.23% in test [1]; -15.3% in test [2]; -5.54% in [3]; 6.22% in [4]; -2.23% in test [5]; 0.442% in test [6]. The Percent Effect in test [7] was 12.8%; in test [8], 25.7%; in [9], -7.37%; in [10] it was -25.6%; in [11] it was -1.07%.

As to `Cc1csc([C@@H]2C[C@@H]3CCN(Cc4cnn(C)c4)C[C@H]3O2)n1`, the Percent Effect in [1] was -5.44%; in test [2] it was 2.6%; in [3], -0.433%; in test [4], 1.83%; in test [5], -0.0983%; in test [6], -5.52%. The Percent Effect in [7] is 3.33%; in [8], -23.4%; in test [9] it was 1.07%; in test [10], 1.24%; in [11], -4%.

Take `CC1CCCN(Cc2csc(-c3ncccn3)n2)CC1` (stereo unspecified): the Percent Effect in test [1] is -3.33%; in [2] it was -16.2%; in test [3] it was -12.5%; in test [4] it was 18.6%; in test [5] it was 8.26%; in test [6] it was -1.66%. The Percent Effect came out at 20.5% in [7]; 29.2% in test [8]; 13.9% in [9]; 15.8% in test [10]; 2.62% in [11].

Turning to `CCn1ncnc1C(NC(=O)CC1CCN(C(C)C)CC1)C1CC1` (stereo unspecified), the Percent Effect in test [1] was -12.1%; in test [2] it was -2.7%; in test [3] it was -3.06%; in test [4], -6.3%; in test [5] it was -6.16%; in test [6] it was -1.74%. Further, the Percent Effect in [7] is 3.18%; in [8] it was -5.64%; in [9], -2.15%; in [10], 1.24%; in [11], -3.37%.

Consider `Cc1ccoc1C(=O)N1CCOCC2(CCN(c3ncccn3)C2)C1` (stereo unspecified), for which the Percent Effect in test [1] is -3.09%; in test [2], 5.41%; in [3], -4.43%; in test [4], 21.7%; in [5], 5.57%; in test [6], 13.2%. Moreover, the Percent Effect in test [7] was 9.01%; in test [8], 10.4%; in test [9] it was 7.53%; in test [10] it was 21%; in test [11], -6.03%.
